Screening data from PubChem.
Rows were chosen to be rich in hits. Some 3.1% of all compounds tested hit in one or more screens of this group.
uPA surface inh: cell surface uPA generation inhibition. actives 0.31% (n = 330,000). Potency, µM (highest dose often 38.3 µM), inactives show at the highest dose activity change, negative = inhibition, most hits filed as inhibitors. AID 540303. cell surface uPA generation assay, qHTS; active = well fitted inhibition curve with a large enough effect; inconclusive = small, poorly fitted or top-dose-only effect; inactive = no such curve, though single readings can be large or run the other way; tested in mouse RAW 264.7 cells; note: potency is the fitted concentration of half-maximal effect; % is set by controls: 0 for no effect and ±100 for the full control effect; nearly all actives have a fitted effect of over 55% in size
DRD3 agonist: agonists of human D3 dopamine receptor. P35462. D3R DiscoveRx beta-arrestin cells, luminescence, 90 min. max activation, %. actives 0.58% (n = 410,000). AID 652048; in the data active = max activation above about 30%; note: 0% is about no effect
Target sequence (P35462 whole entry, looked up): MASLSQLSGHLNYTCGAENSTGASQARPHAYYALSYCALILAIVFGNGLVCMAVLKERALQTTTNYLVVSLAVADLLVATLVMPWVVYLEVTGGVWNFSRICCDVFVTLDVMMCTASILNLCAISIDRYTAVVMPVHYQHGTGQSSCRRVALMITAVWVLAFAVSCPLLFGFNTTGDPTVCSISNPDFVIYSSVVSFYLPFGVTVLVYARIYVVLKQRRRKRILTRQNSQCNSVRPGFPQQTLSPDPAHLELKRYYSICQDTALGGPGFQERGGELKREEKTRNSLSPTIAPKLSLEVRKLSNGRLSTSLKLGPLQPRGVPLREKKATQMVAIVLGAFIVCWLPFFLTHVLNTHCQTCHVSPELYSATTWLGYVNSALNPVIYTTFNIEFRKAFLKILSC
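Cells at 1500/well, incubated overnight, then treated with pinned compounds (dopamine as control) for 90 min at 37 degrees C. DiscoveRx reagent added for 30 - 60 minutes at room temperature; luminescence read.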
RGS4 inh: inhibitors of human regulator of G protein signaling 4; Transcreener GDP fluorescence polarization, RGS4-accelerated GTP hydrolysis; P49798; Potency, µM (series often up to 114 µM), without a hit: at the top dose activity change, negative = inhibition, usual class: inhibitors; actives 0.039% (n = 390,000); active = well fitted inhibition curve with a large enough effect; inconclusive = small, poorly fitted or top-dose-only effect; inactive = no such curve, though single readings can be large or run the other way; note: potency is the fitted concentration of half-maximal effect; % is set by controls: 0 for no effect and ±100 for the full control effect; nearly all actives have a fitted effect of over 75% in size
Target sequence (P49798 whole entry, looked up): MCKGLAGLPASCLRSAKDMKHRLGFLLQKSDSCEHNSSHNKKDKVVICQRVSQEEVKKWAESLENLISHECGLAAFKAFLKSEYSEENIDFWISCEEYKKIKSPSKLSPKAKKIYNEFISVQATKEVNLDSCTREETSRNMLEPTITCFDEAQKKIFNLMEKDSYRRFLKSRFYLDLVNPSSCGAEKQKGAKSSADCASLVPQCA
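MLSMR compounds (23 nl, pin-transferred) preincubated 10 min at room temperature with a 500nM (2x) first reagent, then RGS4 at 900nM (2x) plus Transcreener GDP mix added; fluorescence polarization (620/688 nm) read before and after 90 min at 30 °C.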
DRD3 antagonist: D3 dopamine receptor (human) antagonism; P35462; D3R cells, DiscoveRx beta-arrestin luminescence, antagonist mode; stronger effect = lower value; max response, negative = inhibition, %; actives 2.5% (n = 360,000); AID 652054; in the data active = max response below about -50%; inconclusive = no clear call, values can overlap the other calls; note: % is set by controls: 0 for no effect and ±100 for the full control effect
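Cells expressing the human receptor were seeded at 1500 cells/well, incubated overnight at 37 degrees C in 5% CO2, then exposed to library compounds with dopamine controls for 90 minutes at 37 degrees C before luminescent detection.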
* marks the source's active call; other numbers are inactive results.

Screening COc1cc(CNC2CCCC2)c(Br)cc1OC1CCCC1 returned DRD3 agonist -22, RGS4 inh 14% and DRD3 antagonist -7.
For O=C1CC(=O)N(c2cccc(F)c2)N1 the results were uPA surface inh 6%, DRD3 agonist -12, RGS4 inh -22% and DRD3 antagonist -51*.
For Cc1ccc(-n2nc(C)c3c(C(=O)NCCc4ccc(S(N)(=O)=O)cc4)cc(C)nc32)cc1 the results were DRD3 agonist 8 and RGS4 inh -15%.
`COc1ccc(CNC(=O)c2cccc(N3CCCS3(=O)=O)c2)cc1OC` gave DRD3 agonist 5 and RGS4 inh -20%.
Screening COc1ccc(C)c(-n2c(=O)n(Cc3ccccc3)c(=O)c3[nH]cnc32)c1 returned uPA surface inh inconclusive, DRD3 agonist -29, RGS4 inh -1% and DRD3 antagonist -97*.
For O=C(CCN1CCOCC1)Nc1ccc(F)cc1 the results were uPA surface inh 6%, DRD3 agonist 2, RGS4 inh -4% and DRD3 antagonist 10.
Cn1c(=O)c2c(-c3ccccc3)n(-c3cc([N+](=O)[O-])ccc3O)cc2n(C)c1=O was read as DRD3 agonist -7 and DRD3 antagonist -51*.
For Cc1ccc(O)c(-c2cc(-c3ccc(F)cc3)no2)c1 the results were uPA surface inh 10µM*, DRD3 agonist 2, RGS4 inh 9% and DRD3 antagonist -8.
For COc1ccccc1C1CCN(Cc2ccc3ccccc3c2)CC1 the results were uPA surface inh -6%, DRD3 agonist -34, RGS4 inh -5% and DRD3 antagonist -62*.
For C=Cc1ccc(C2=CC(=O)C[C@H](c3ccc(OC)cc3)C2)cc1 the results were uPA surface inh 19%, DRD3 agonist -27, RGS4 inh -2% and DRD3 antagonist -52*.
For COc1ccc(C(=O)Nc2nc(N3C(=O)c4ccccc4C3=O)n(-c3ccccc3)n2)cc1 the results were uPA surface inh 3%, DRD3 agonist -6, RGS4 inh 0% and DRD3 antagonist -91*.
Screening Cc1cc(C(=O)CSc2nncs2)c(C)n1-c1c(C)n(C)n(-c2ccccc2)c1=O returned uPA surface inh 1%, DRD3 agonist 7, RGS4 inh -20% and DRD3 antagonist -95*.
Screening Cc1cccc(C)c1OCc1cc(C(=O)N2CCN(c3ccccc3)CC2C)no1 (configuration not stated) returned uPA surface inh -33%, DRD3 agonist -31, RGS4 inh -51% and DRD3 antagonist -25.
For Cc1ccc(Cn2nnnc2CN2CCC(NC(=O)c3ccc(Br)cc3)CC2)cc1 the results were uPA surface inh -7%, DRD3 agonist 1, RGS4 inh -6% and DRD3 antagonist -65*.
`O=C(NC1CCCN(Cc2ccccc2F)C1)c1cccs1` (configuration not stated) gave uPA surface inh -8%, DRD3 agonist -4, RGS4 inh 8% and DRD3 antagonist -7.
Cc1sc2ncn(CC(=O)Nc3ccc(F)cc3F)c(=O)c2c1S(=O)(=O)N1CCC(C)CC1 was read as DRD3 agonist -1 and RGS4 inh -5%.
Cc1cccc(N(C)C(=S)Oc2ccc3ccccc3c2)c1 was read as uPA surface inh -3%, DRD3 agonist -10, RGS4 inh -22% and DRD3 antagonist -65*.
Screening Cc1cccc(OCCC(=O)NCC(c2ccccc2)N(C)C)c1 (configuration not stated) returned uPA surface inh 4%, DRD3 agonist -5, RGS4 inh -7% and DRD3 antagonist -60*.
Screening COc1cc(OC)cc(-c2sc3ccc(OC)cc3c2C#CCO)c1 returned uPA surface inh -2%, DRD3 agonist 40*, RGS4 inh -3% and DRD3 antagonist 2.
Screening CC(C)(C)OC(=O)CNC(=O)c1[nH]cnc1C(=O)NC1CCN(C(=O)OC(C)(C)C)CC1 returned uPA surface inh 15%, DRD3 agonist 1, RGS4 inh 9% and DRD3 antagonist 29.
For CN(C)c1ccc(C=C2C=Cc3ccccc32)cc1 the results were uPA surface inh -8%, DRD3 agonist -3, RGS4 inh -7% and DRD3 antagonist -4.
COc1ccc(C(=O)COC(=O)c2cccc(-n3cnnn3)c2)c(OC)c1 was read as uPA surface inh -5%, DRD3 agonist 36*, RGS4 inh -22% and DRD3 antagonist 9.
For CCCCOC(=O)CC(CC(=O)OCCCC)(OC(C)=O)C(=O)OCCCC the results were DRD3 agonist 0.
COc1ccccc1NC(=O)c1ccc(-n2cncn2)nc1 was read as uPA surface inh 6%, DRD3 agonist 31*, RGS4 inh 7% and DRD3 antagonist 6.
`COc1ccc(-c2noc(CCCC(=O)NCC3CCCO3)n2)cc1` (configuration not stated) gave uPA surface inh 1%, DRD3 agonist 9, RGS4 inh -15% and DRD3 antagonist 2.
Screening O=C(CC1Sc2ccc(C(F)(F)F)cc2NC1=O)Nc1ccc(Cl)c(C(F)(F)F)c1 (configuration not stated) returned DRD3 agonist 16 and RGS4 inh 5%.
For O=S(=O)(Nc1cccc2ncccc12)c1cccs1 the results were uPA surface inh -12%, DRD3 agonist -19, RGS4 inh 4% and DRD3 antagonist -69*.
Screening Cc1ccc(NS(=O)(=O)c2c(C(=O)N3CCC(C)CC3)c(C)n(C)c2C)cc1Cl returned DRD3 agonist -1 and RGS4 inh -18%.
`S=C(Nc1ccccc1)N1CCN(Cc2ccccc2)CC1` gave uPA surface inh -1%, DRD3 agonist -8, RGS4 inh -11% and DRD3 antagonist -2.
Screening CCOC(=O)c1c(CC(C)C)csc1NC(=O)COC(=O)c1ccc(O)cc1 returned uPA surface inh 4%, DRD3 agonist 36*, RGS4 inh 0% and DRD3 antagonist 25.
COc1ccc(Cn2c(=O)c3[nH]cnc3n(-c3ccccc3C)c2=O)cc1 was read as uPA surface inh -11%, DRD3 agonist 24, RGS4 inh -2% and DRD3 antagonist 5.
For COC(=O)C1=CN(c2ccc(C(C)(C)C)cc2)C(N)=C(C#N)C1c1ccc(OC)cc1 (configuration not stated) the results were DRD3 agonist 3 and DRD3 antagonist -5.
CCN(Cc1ccccc1)c1ccc(N=Nc2nn(C)c(C)c2[N+](=O)[O-])cc1 was read as uPA surface inh -1%, DRD3 agonist -12, RGS4 inh -27% and DRD3 antagonist -51*.
Screening CCC(=NCc1ccccc1)c1c(C(F)(F)F)[nH]n(-c2nc3ccccc3s2)c1=O returned uPA surface inh 0%, DRD3 agonist -10, RGS4 inh -17% and DRD3 antagonist -60*.
O=C(Nc1ccc(OCc2ccccc2)cc1)Nc1nnc([C@H]2C[C@H](O)[C@@H](CO)O2)s1 was read as DRD3 agonist -14 and DRD3 antagonist -53*.
`COc1cc(/C=C/C(=O)N2CCN(CC(=O)N3CCCC3)CC2)cc(OC)c1OC` gave DRD3 agonist 3.
Screening COC(=O)c1cc2oc3ccccc3c2n1Cc1nc(-c2cccc(Cl)c2)oc1C returned DRD3 agonist -24 and RGS4 inh 11%.
